Source: PubChem BioAssay
MazF activator: increases E. coli MazEF RNase cleavage of RNA; P0AE70; FAM/BHQ RNA-DNA oligo cleavage fluorescence, 5 h; activation, % at 20 µM; 350,000 tested, 0.32% active; AID 504720; in the data active means activation above about 50%
Target sequence (P0AE70 whole entry, looked up): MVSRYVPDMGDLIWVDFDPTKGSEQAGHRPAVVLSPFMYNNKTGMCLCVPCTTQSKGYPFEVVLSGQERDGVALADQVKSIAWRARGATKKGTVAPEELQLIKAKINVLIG
BoNT A protease: inhibitors of Botulinum neurotoxin A light chain protease; AID 588499; inhibition, % at 10 µM; 360,000 tested, 0.17% active; multiplex microsphere protease substrate cleavage, flow cytometry; further: plate controls were buffer without enzyme for full effect and enzyme alone for no effect
Anthrax LF inh2: blocks Bacillus anthracis lethal factor protease | P15917 | multiplex microsphere protease cleavage assay, LF | inhibition, % at 10 µM | 360,000 tested, 0.12% active | AID 588501; further: plate controls were buffer without enzyme for full effect and enzyme alone for no effect
BoNT F protease: inhibitors of Botulinum neurotoxin F light chain protease; AID 588497; 360,000 tested, 0.22% active; inhibition, % at 10 µM; Multiplex microsphere protease cleavage assay, flow cytometry; in the data active means inhibition above about 35%, passing the limit was not always enough; inconclusive means no clear call, values can overlap the other calls; further: plate controls were buffer without enzyme for full effect and enzyme alone for no effect
Autofluor counter: compound fluorescence in toxin protease inhibitor counterscreen | compound autofluorescence counterscreen, microsphere flow cytometry; active compounds read high | fluorescence intensity (no concentration beside the values) | 360,000 tested, 3.1% active | AID 624483; in the data active means fluorescence intensity above about 16000; inconclusive means no clear call, values can overlap the other calls
The depositor's hits bear a star; ? = inconclusive; / = no result given. This is a sample that favours compounds with a hit; in the whole collection about 3.7% have one here. Unless noted, no stated cut-off is given here; in the data, active means inhibition above about 30%; inconclusive means no clear call, values can overlap the other calls; inactive means below that.

SMILES	MazF activator	BoNT A protease	Anthrax LF inh2	BoNT F protease	Autofluor counter
O=C(NC1CCCCC1)c1ccc(Br)o1	2	1	-2	11	4503
CNC(=O)NC1CCCc2ccccc21 (stereo not given)	12	1	-2	1	23281*
O=C(CN1CCN(C(C(=O)Nc2cc(C(F)(F)F)ccc2Cl)c2ccccc2)CC1)NC1CC1 (stereo not given)	1	0	-7	-5	3110
CCCCN1C(=O)C(CC(=O)NCCc2ccccn2)CC(C(=O)N2CCCCCC2)=C1C (stereo not given)	/	1	0	0	5676
CSCC[C@H](NS(=O)(=O)c1ccc(C(C)=O)cc1)c1nnc2ccccn12	-1	3	0	6	5535
Cc1ccc2[nH]c(=O)c(C(c3nnnn3C(C)(C)C)N(Cc3ccco3)CC3CCCO3)cc2c1 (stereo not given)	3	1	2	10	5660
Oc1ccccc1C(=S)N1CCCCC1	8	0	-6	-9	2874
O=C(NCCCn1ccnc1)c1cc(-c2ccc(Br)cc2)on1	-13	0	0	2	4461
CCN(CC)CCCNC(=O)C1c2ccccc2Oc2ccccc21	6	1	3	4	5036
O=C(CCc1ccccc1)Nc1ccc(NS(=O)(=O)c2ccccc2)cc1	16	0	-11	16	3940
Fc1ccc(Cc2nnc(-c3cccs3)o2)cc1	1	-1	-8	2	5587
CC(=O)NCCn1c(SCC(=O)NCc2ccco2)nc2ccccc2c1=O	4	-2	-4	-4	17328*
Cc1ccc(N(CCCCN2C(=O)c3ccccc3C2=O)C(=O)c2cccc([N+](=O)[O-])c2)cc1	-10	1	-1	1	16296*
CCc1nc(SCC(=O)c2ccc3c(c2)OCCO3)c2ccccc2n1	-4	1	-2	0	22675*
C[C@H](CO)N1C[C@H](C)[C@@H](CN(C)C(=O)NC2CCCCC2)Oc2ncc(Br)cc2C1=O	6	0	-2	4	3480
COCCCNC(=O)Cn1cnc2sc(C)c(S(=O)(=O)N3CC(C)CC(C)C3)c2c1=O (stereo not given)	2	-3	-3	-6	3608
O=c1c2ccccc2c(C=NCc2ccccn2)c(O)n1-c1ccccc1	162*	0	0	-10	2639
Cn1c(SCC(=O)Nc2nccs2)nnc1-c1ccc(S(=O)(=O)N2CCCC2)cc1	-3	4	0	6	19176*
COc1cccc(C(=O)N2CCCN(C)CC2)c1OC	12	4	16	37*	3084
CC1(C(=O)NC2CCCC2)CCC(=O)N1Cc1ccccc1 (stereo not given)	11	?	-3	0	23334*
CCCNC(=O)C1(C)CCN(C(=O)COc2ccc(Cl)cc2Cl)C1 (stereo not given)	/	0	-2	-8	4210
CCOC(=O)C1CCCN(C(=S)Nc2ccc(C)cc2C)C1 (stereo not given)	2	0	-1	-2	16244*
NNC(=O)c1nc(-c2ccccc2)n2c1CCCCC2	-3	?	1	-1	20671*
Cc1nc(SCC(=O)N2CCN(C(=O)c3cccs3)CC2)c2c(C)c(C)sc2n1	-4	-2	1	8	6256
Cc1ccc(NC(=O)N(C2=NCC(C)S2)c2ccccc2)cc1 (stereo not given)	-3	?	-9	-7	19772*
SMILES	MazF activator	BoNT A protease	Anthrax LF inh2	BoNT F protease	Autofluor counter
O=C(N/N=C/c1ccc(Cl)c([N+](=O)[O-])c1)c1cnccn1	4	-1	-2	-2	2429
O=c1[nH]c(=S)[nH]c2sc3c(c12)CCCCCC3	-20	-7	-6	?	4069
c1ccc(-c2csc3nnc(SCc4ccc5c(c4)OCCO5)n23)cc1	-10	0	-2	-11	2997
COc1cccc(-c2nnc(SCCC(=O)O)n2C)c1	2	0	2	0	23530*
CCc1c(C#N)c(N)nc(SCC(=O)OCc2ccccc2)c1C#N	-1	-3	-6	-6	17979*
COC(=O)CSc1nc(C)c(C(C)=O)cc1C#N	-5	?	0	4	20891*
COc1ccc(C(=O)N/N=C/c2sc3ccccc3c2O)cc1	-53	21	8	-5	2396
COc1ccc(-c2cc(CCCC(=O)NCCc3ccc(OC)cc3OC)no2)cc1	-23	-2	-2	-2	24435*
COc1ccccc1-n1c(=O)[nH]c2c(C(N)=O)nc(C3CCCCC3)nc21	9	-1	-10	-3	4703
O=C(CCC(=O)N1CCOc2ccccc21)N1CCN(c2ccccc2)CC1	8	0	3	-3	4275
O=C(c1ccccc1)N1N=C(c2ccccc2)CC1c1ccc2nccnc2c1 (stereo not given)	-8	1	0	7	11224
CCOc1ccccc1N=Cc1c(O)n(C)c(=O)n(C)c1=O	7	-2	-18	-22	4297
Cc1cccc(-n2nc3c(c2NC(=O)c2ccco2)CSC3)c1C	5	0	-3	2	20718*
CN(CCCn1ccc(NC(=O)OCc2ccccc2)nc1=O)Cc1ccco1	6	0	-4	2	3439
COc1cc(OC)cc(C(=O)NC2CCN(Cc3nnnn3Cc3cccs3)CC2)c1	-3	-7	-2	-5	25214*
CCCNC(=O)c1cc2c(c(-c3cccc(-c4ccccc4F)c3)n1)[C@H](CCO)N(C(=O)CC1CC1)C2	/	0	-4	0	6339
Cc1ccc(Cn2c(-n3nc(C)cc3C)nc3c2c(=O)[nH]c(=O)n3C)cc1	2	3	-5	3	22348*
O=C(Nc1ccccc1F)N1CCCC1c1cccnc1 (stereo not given)	4	?	4	?	3917
O=[N+]([O-])c1ccc(O)c(/C=N/Nc2ccccn2)c1	2	21	7	67*	2089
CCOc1ccc(NS(=O)(=O)c2ccc(C(=O)NCC(c3ccco3)N3CCCC3)cc2)cc1 (stereo not given)	52*	0	6	0	4954
COc1cccc(NC(=O)CSc2nnc(Cc3cccs3)n2-c2ccc(C)cc2)c1	-5	?	-7	7	14630
CCn1c2ccccc2c2cc(NC(=O)CSc3nnc(-c4ccc(OC)cc4)n3N)ccc21	4	-2	-2	-2	24502*
CC1(C)CC(NC(=O)c2ccc(Cl)c(S(=O)(=O)N(Cc3ccccc3)c3ccccc3)c2)CC(C)(C)N1	-18	-1	-6	-3	6859
C[C@@H](NC(=O)c1[nH]cnc1C(=O)Nc1ccon1)c1ccccc1	2	0	-12	-2	3025
COCCNC(=O)c1c(NC(=O)c2ccc(Br)o2)n(Cc2ccccc2)c2nc3ccccc3nc12	-14	35*	11	0	3089
SMILES	MazF activator	BoNT A protease	Anthrax LF inh2	BoNT F protease	Autofluor counter
Cc1occc1-c1nnc(SCC(=O)Nc2nc(-c3ccccc3)cs2)o1	9	0	3	-2	19701*
O=C(OCC(=O)N1CCN(S(=O)(=O)c2ccc(Cl)cc2)CC1)c1cccc(OC(F)F)c1	4	1	-2	8	?
NC(=O)c1cnn2c(C(F)(F)F)cc(-c3ccccc3)nc12	1	0	-2	-18	4796
O=C1c2ccccc2C(c2nnnn2Cc2ccccc2)N1Cc1ccco1 (stereo not given)	/	0	3	2	4363
O=C(NNC(=O)c1cccc2ccccc12)c1ccc(Br)cc1	66*	-1	-7	0	4268
COC(=O)c1ccc(Sc2ccc(C)cc2)c(N)c1	-4	-2	-1	-5	24100*
